Results as given in the supplement of paper PMC10849652.
About 8,800 targets were measured; listed, in parts, are those with a hit and a random draw of the rest. About 0.5% of all pairs of compound and target were hits.

Tests used:
Experiment in all cases: log2 fold change, soluble protein after heating vs DMSO (PISA); higher = thermal stabilisation; K562 lysate, 10 uM; active = over 0.2 and 3.5 SD of the protein, either way, in both replicates (recomputed)
alvocidib = compound: CN1CC[C@H](c2c(O)cc(O)c3c(=O)cc(-c4ccccc4Cl)oc23)[C@H](O)C1 [alvocidib]
In short: (§1)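 K562 pellets were dounce-homogenised in PBS pH 7.4 with 1 mM MgCl2, and the crude extract at 1 mg/mL protein was treated with 10 μM compound for 30 min. Aliquots were heated for 3 min across 48°C-58°C, pooled, and brought to 0.5% NP-40 at 4°C; soluble protein was the supernatant after 21,000xg for 90 min. Soluble protein was quantified by TMTpro 16plex LC-MS/MS with channel sums equalised, and reported as log2 fold change in thermal stability against DMSO controls, with values from duplicates.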

Tubastatin A = compound: CN1CCc2c(c3ccccc3n2Cc2ccc(C(=O)NO)cc2)C1 [Tubastatin A]
In short: as §1

[1] = compound: CNC(=O)C1=CC=CC=C1NC2=NC(=NC=C2Cl)NC3=C(C=C(C=C3)N4CCOCC4)OC
In short: as §1

defactinib = compound: CNC(=O)c1ccc(Nc2ncc(C(F)(F)F)c(NCc3nccnc3N(C)S(C)(=O)=O)n2)cc1 [defactinib]
In short: as §1

[2] = compound: CNc1nc(-c2ccc3c(N)n[nH]c3c2)cc(N2C[C@@H](C(=O)NC3CCCCC3)CC[C@H]2C)n1
In short: as §1

encorafenib = compound: COC(=O)N[C@@H](C)CNc1nccc(-c2cn(C(C)C)nc2-c2cc(Cl)cc(NS(C)(=O)=O)c2F)n1 [encorafenib]
In short: as §1

[3] = compound: COC(=O)[C@H](CCSC)NC(=O)C1=C(C=C(C=C1)NC[C@H](CS)N)C2=CC=CC=C2
In short: as §1

alisertib = compound: COc1cc(Nc2ncc3c(n2)-c2ccc(Cl)cc2C(c2c(F)cccc2OC)=NC3)ccc1C(=O)O [alisertib]
In short: as §1

[4] = compound: COc1cc2nc(-c3cc(F)ccc3O)nc(N[C@@H]3CNC[C@H]3C(C)(C)O)c2cc1OC
In short: as §1

gefitinib = compound: COc1cc2ncnc(Nc3ccc(F)c(Cl)c3)c2cc1OCCCN1CCOCC1 [gefitinib]
In short: as §1

Measured: log2 fold change

CCDC186 (UniProt Q7Z3E2)
inactive: alvocidib 0.056 | Tubastatin A 0.004 | [1] 0.062 | defactinib -0.012 | [2] -0.029 | encorafenib 0.067 | [3] -0.004 | alisertib 0.015 | [4] 0.004 | gefitinib 0.055

C1orf131 isoform 5 (UniProt Q8NDD1)
Chain of UniProt Q8NDD1 (Q8NDD1 whole entry, looked up): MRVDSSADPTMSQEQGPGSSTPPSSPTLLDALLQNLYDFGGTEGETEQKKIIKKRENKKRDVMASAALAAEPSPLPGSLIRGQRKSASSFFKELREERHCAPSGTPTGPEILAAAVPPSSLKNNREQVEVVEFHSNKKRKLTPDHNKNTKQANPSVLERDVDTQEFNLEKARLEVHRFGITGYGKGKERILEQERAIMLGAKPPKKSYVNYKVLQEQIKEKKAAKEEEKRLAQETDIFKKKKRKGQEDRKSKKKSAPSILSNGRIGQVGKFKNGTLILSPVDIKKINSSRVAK
inactive: alvocidib -0.118 | Tubastatin A -0.036 | [1] 0.03 | defactinib 0.013 | [2] 0.148 | encorafenib 0.127 | [3] 0.02 | alisertib 0.148 | [4] -0.038 | gefitinib 0.111

CCNB2 (UniProt O95067)
Chain of UniProt O95067 (O95067 whole entry, looked up): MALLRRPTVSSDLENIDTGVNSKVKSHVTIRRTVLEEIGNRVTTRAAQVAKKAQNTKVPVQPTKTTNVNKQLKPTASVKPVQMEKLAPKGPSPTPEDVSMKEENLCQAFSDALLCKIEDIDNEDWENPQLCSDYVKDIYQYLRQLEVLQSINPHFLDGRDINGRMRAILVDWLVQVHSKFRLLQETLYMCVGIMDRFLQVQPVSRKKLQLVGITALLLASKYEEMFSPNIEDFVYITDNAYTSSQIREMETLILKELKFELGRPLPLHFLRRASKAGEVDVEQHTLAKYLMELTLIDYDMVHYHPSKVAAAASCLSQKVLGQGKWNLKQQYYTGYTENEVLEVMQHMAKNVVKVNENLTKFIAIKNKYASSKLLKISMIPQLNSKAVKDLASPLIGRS
inactive: alvocidib 0.046 | Tubastatin A 0.027 | [1] 0.028 | defactinib -0.044 | [2] 0 | encorafenib 0.039 | [3] 0.032 | alisertib -0.076 | [4] 0.031 | gefitinib 0.084

CELF1 isoform 4 (UniProt Q92879)
Chain of UniProt Q92879 (Q92879 whole entry, looked up): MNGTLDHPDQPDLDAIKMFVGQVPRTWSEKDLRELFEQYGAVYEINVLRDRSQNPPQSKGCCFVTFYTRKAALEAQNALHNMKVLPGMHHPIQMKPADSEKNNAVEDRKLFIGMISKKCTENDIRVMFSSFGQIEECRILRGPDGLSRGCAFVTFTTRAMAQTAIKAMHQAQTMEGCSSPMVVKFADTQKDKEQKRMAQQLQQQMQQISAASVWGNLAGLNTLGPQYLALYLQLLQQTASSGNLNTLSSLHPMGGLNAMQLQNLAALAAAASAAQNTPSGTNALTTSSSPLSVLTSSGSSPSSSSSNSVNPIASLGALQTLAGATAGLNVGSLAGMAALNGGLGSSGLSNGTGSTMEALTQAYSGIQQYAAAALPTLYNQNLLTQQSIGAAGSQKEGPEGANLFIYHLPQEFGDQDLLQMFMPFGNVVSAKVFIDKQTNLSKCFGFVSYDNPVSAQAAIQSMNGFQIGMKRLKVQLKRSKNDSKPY
inactive: alvocidib 0 | Tubastatin A -0.167 | [1] 0.034 | defactinib 0.049 | [2] -0.059 | encorafenib 0.108 | [3] -0.031 | alisertib 0.048 | [4] -0.026 | gefitinib 0.056

CDC42EP4 (UniProt Q9H3Q1)
inactive: alvocidib -0.086 | Tubastatin A -0.013 | [1] 0.041 | defactinib 0.033 | [2] 0.113 | encorafenib 0.079 | [3] -0.054 | alisertib -0.085 | [4] -0.017 | gefitinib 0.006

CDC123 (UniProt O75794)
Chain of UniProt O75794 (O75794 whole entry, looked up): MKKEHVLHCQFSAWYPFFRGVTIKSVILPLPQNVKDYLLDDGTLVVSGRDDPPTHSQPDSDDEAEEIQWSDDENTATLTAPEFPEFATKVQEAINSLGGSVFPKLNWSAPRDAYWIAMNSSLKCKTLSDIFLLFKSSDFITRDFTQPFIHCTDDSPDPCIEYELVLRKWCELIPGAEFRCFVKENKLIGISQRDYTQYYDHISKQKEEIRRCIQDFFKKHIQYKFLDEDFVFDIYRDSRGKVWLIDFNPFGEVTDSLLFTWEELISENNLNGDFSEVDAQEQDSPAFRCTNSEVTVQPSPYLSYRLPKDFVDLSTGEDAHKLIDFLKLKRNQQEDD
inactive: alvocidib 0.019 | Tubastatin A -0.125 | [1] 0.009 | defactinib 0.007 | [2] -0.03 | encorafenib 0.018 | [3] 0.136 | alisertib -0.004 | [4] -0.023 | gefitinib -0.001

CALB2 (UniProt P22676)
inactive: alvocidib -0.028 | Tubastatin A -0.022 | [1] -0.028 | defactinib -0.062 | [2] 0.034 | encorafenib -0.014 | [3] -0.003 | alisertib -0.008 | [4] -0.01 | gefitinib 0.112

CDC45 isoform 3 (UniProt O75419)
inactive: alvocidib 0.031 | Tubastatin A -0.138 | [1] 0.031 | defactinib 0.028 | [2] -0.017 | encorafenib 0.001 | [3] 0.019 | alisertib 0.023 | [4] 0.009 | gefitinib -0.034

CCDC25 (UniProt Q86WR0)
Chain of UniProt Q86WR0 (Q86WR0 whole entry, looked up): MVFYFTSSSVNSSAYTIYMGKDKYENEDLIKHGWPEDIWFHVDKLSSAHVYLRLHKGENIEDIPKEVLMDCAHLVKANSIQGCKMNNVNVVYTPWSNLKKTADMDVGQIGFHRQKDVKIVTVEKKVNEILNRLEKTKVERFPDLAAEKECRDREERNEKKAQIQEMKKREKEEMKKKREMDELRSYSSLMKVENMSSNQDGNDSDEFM
inactive: alvocidib 0.132 | Tubastatin A 0 | [1] -0.012 | defactinib -0.025 | [2] 0.075 | encorafenib 0.008 | [3] 0.083 | alisertib -0.027 | [4] -0.005 | gefitinib 0.01

CHAF1A (UniProt Q13111)
inactive: alvocidib -0.003 | Tubastatin A -0.089 | [1] -0.019 | defactinib 0.02 | [2] 0.038 | encorafenib 0.003 | [3] 0.063 | alisertib -0.107 | [4] -0.01 | gefitinib -0.065

ATAD1 (UniProt Q8NBU5)
Chain of UniProt Q8NBU5 (Q8NBU5 whole entry, looked up): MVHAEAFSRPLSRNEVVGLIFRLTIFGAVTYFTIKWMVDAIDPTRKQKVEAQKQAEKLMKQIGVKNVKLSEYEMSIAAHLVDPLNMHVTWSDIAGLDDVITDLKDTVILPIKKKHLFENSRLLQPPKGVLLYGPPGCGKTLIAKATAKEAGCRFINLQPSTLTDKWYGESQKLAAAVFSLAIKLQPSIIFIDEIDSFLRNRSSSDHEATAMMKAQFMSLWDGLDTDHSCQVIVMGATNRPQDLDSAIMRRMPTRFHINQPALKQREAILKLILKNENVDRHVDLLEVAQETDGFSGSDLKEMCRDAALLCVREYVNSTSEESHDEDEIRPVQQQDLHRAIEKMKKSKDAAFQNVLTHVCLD
inactive: alvocidib -0.047 | Tubastatin A -0.016 | [1] 0.045 | defactinib -0.054 | [2] 0.006 | encorafenib -0.049 | [3] -0.042 | alisertib -0.119 | [4] 0.039 | gefitinib 0.22

CDAN1 (UniProt Q8IWY9)
inactive: alvocidib -0.034 | Tubastatin A -0.051 | [1] 0.049 | defactinib 0.039 | [2] 0.017 | encorafenib -0.018 | [3] 0.093 | alisertib 0.02 | [4] -0.022 | gefitinib -0.012

ATP9B (UniProt O43861)
inactive: alvocidib -0.076 | Tubastatin A 0.048 | [1] 0.044 | defactinib -0.117 | [2] -0.018 | encorafenib 0.068 | [3] 0.012 | alisertib -0.081 | [4] 0.16 | gefitinib -0.015

CAMKK2 (UniProt Q96RR4)
inactive: alvocidib -0.018 | Tubastatin A -0.123 | defactinib 0.059 | [2] -0.113 | encorafenib -0.013 | [3] 0.018 | alisertib -0.01 | [4] 0.019 | gefitinib 0.021
active: [1] 0.277

ATP11A (UniProt P98196)
inactive: alvocidib -0.002 | Tubastatin A -0.047 | [1] -0.021 | defactinib -0.017 | [2] -0.022 | encorafenib 0.028 | [3] -0.065 | alisertib -0.083 | [4] 0.01 | gefitinib 0.031

ATE1 isoform 2 (UniProt O95260)
inactive: alvocidib -0.116 | Tubastatin A -0.008 | [1] 0.036 | defactinib 0 | [2] 0.038 | encorafenib -0.013 | [3] 0.109 | alisertib 0.021 | [4] 0.004 | gefitinib -0.038

CHD4 isoform 2 (UniProt Q14839)
inactive: alvocidib -0.004 | Tubastatin A -0.069 | [1] -0.014 | defactinib 0.007 | [2] 0.017 | encorafenib 0.013 | [3] 0.087 | alisertib 0.016 | [4] -0.007 | gefitinib -0.014

CCNYL1 (UniProt Q8N7R7)
inactive: alvocidib -0.074 | Tubastatin A -0.076 | [1] 0.061 | defactinib 0.024 | [2] 0.055 | encorafenib 0.011 | [3] 0.032 | alisertib -0.012 | [4] 0.032 | gefitinib 0.101

C18orf25 isoform 2 (UniProt Q96B23)
inactive: alvocidib 0.1 | Tubastatin A 0.106 | [1] 0.1 | defactinib 0.072 | [2] 0.043 | encorafenib 0.033 | [3] -0.084 | alisertib 0.058 | [4] 0.031 | gefitinib 0.034

CAPN15 (UniProt O75808)
Chain of UniProt O75808 (O75808 whole entry, looked up): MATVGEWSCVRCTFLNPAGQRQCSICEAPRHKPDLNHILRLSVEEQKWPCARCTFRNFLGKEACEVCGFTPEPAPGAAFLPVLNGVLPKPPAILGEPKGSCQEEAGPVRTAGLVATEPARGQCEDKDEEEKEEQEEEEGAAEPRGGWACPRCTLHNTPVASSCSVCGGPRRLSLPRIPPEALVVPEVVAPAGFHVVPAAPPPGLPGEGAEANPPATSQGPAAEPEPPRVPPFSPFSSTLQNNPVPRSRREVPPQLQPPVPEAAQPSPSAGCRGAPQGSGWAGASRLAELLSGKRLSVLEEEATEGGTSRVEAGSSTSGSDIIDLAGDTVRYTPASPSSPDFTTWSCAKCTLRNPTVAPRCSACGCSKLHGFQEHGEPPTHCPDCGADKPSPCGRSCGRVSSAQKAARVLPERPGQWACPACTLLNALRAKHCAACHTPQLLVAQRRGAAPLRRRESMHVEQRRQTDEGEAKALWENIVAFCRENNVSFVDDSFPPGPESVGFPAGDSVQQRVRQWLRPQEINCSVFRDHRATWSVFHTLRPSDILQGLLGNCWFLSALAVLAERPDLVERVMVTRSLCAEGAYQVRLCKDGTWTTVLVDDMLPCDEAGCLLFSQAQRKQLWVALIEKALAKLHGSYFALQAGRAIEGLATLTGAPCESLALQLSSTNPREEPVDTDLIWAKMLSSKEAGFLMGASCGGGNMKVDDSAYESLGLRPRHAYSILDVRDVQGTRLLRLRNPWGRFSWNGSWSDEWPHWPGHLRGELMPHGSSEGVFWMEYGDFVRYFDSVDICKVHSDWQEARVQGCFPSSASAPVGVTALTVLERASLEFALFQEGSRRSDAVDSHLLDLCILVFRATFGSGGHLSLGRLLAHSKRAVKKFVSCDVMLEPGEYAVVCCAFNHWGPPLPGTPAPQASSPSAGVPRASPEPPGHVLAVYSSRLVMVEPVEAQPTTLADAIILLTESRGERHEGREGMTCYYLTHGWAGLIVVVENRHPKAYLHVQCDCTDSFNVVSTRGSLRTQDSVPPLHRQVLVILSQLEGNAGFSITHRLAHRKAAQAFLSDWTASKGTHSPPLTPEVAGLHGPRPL
inactive: alvocidib -0.01 | Tubastatin A -0.043 | [1] 0.001 | defactinib -0.014 | [2] 0.19 | encorafenib -0.029 | [3] 0.03 | alisertib -0.03 | [4] 0.024 | gefitinib -0.024

ATP6V0A2 (UniProt Q9Y487)
Chain of UniProt Q9Y487 (Q9Y487 whole entry, looked up): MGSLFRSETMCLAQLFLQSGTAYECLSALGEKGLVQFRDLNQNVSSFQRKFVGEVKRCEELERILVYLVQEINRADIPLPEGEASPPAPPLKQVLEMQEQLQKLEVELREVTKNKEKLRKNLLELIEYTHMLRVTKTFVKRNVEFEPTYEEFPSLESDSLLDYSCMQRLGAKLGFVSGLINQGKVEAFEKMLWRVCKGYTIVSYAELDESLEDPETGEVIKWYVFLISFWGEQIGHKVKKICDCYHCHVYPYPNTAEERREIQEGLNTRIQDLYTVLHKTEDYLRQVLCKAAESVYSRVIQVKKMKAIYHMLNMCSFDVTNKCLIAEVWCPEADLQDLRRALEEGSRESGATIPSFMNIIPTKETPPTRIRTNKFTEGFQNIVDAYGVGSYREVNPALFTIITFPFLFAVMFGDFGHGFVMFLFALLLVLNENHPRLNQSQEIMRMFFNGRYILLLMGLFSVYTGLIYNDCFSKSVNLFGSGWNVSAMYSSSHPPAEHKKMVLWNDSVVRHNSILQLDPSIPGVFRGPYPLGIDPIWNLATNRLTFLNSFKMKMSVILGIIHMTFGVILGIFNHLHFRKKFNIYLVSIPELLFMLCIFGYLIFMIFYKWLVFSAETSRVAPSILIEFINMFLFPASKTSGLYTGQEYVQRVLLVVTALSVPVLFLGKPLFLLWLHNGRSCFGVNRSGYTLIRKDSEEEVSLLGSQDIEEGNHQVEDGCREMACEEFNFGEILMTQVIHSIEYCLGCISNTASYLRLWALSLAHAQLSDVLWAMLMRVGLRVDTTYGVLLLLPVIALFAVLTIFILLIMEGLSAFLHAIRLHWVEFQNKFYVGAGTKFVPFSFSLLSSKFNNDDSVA
inactive: alvocidib -0.129 | Tubastatin A 0.091 | [1] 0.022 | defactinib 0.008 | [2] 0.001 | encorafenib 0.03 | [3] -0.027 | alisertib 0.015 | [4] 0.048 | gefitinib 0.036

CDK1 (UniProt P06493)
inactive: alvocidib 0.036 | Tubastatin A -0.032 | [1] -0.017 | defactinib -0.035 | [2] -0.021 | encorafenib 0.011 | [3] 0.036 | alisertib 0.002 | gefitinib -0.03
active: [4] 0.328

CAMKK1 isoform 2 (UniProt Q8N5S9)
Chain of UniProt Q8N5S9 (Q8N5S9 whole entry, looked up): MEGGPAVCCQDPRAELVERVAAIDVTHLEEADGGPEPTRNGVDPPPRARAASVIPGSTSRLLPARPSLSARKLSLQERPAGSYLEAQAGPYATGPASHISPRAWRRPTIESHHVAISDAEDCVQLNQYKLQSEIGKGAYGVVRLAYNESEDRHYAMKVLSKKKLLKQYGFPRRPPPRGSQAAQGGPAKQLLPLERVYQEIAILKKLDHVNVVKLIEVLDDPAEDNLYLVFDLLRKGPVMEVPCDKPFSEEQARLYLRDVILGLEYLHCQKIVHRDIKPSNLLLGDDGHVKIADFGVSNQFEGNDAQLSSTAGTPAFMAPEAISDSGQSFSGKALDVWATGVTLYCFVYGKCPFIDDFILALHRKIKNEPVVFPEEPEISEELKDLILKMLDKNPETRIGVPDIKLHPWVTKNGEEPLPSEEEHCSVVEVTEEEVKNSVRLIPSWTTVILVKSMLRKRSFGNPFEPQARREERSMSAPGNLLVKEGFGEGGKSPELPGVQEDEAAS
active: [1] 0.305
inactive: alvocidib 0.088 | Tubastatin A -0.167 | defactinib 0.051 | [2] -0.118 | encorafenib 0.014 | [3] 0.126 | alisertib -0.033 | [4] -0.048 | gefitinib 0.03

C12orf45 (UniProt Q8N5I9)
inactive: alvocidib -0.13 | Tubastatin A 0.007 | [1] 0.004 | defactinib -0.042 | [2] 0.036 | encorafenib 0.05 | [3] -0.06 | alisertib 0.016 | [4] 0.01 | gefitinib 0.011

BCL2L12 (UniProt Q9HB09)
inactive: alvocidib 0.012 | Tubastatin A 0.016 | [1] -0.087 | defactinib 0.113 | [2] -0.059 | encorafenib -0.207 | [3] 0.023 | alisertib 0.008 | [4] 0.1 | gefitinib -0.062

CAMK1 (UniProt Q14012)
inactive: alvocidib -0.074 | Tubastatin A 0 | [1] 0.067 | defactinib 0.04 | [2] -0.036 | encorafenib -0.054 | [3] -0.032 | alisertib 0.016 | [4] 0.029 | gefitinib -0.01

CDK9 isoform 2 (UniProt P50750)
Chain of UniProt P50750 (P50750 whole entry, looked up): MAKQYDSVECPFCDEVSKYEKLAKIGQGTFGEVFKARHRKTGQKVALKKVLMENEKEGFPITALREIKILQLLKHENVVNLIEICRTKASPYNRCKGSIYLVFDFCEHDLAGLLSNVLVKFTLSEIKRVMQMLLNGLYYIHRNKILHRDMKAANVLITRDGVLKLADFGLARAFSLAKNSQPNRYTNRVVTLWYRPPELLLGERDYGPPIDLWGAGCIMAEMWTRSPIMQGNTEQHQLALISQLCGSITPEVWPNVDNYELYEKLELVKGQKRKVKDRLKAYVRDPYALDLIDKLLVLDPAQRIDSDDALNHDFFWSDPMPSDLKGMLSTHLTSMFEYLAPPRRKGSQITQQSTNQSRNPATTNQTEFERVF
inactive: Tubastatin A -0.042 | [1] 0.024 | [2] 0.016 | encorafenib -0.008 | [3] -0.033 | alisertib -0.003 | [4] 0.191 | gefitinib 0.008
active: alvocidib 0.578 | defactinib 0.392

ATAD3B (UniProt Q5T9A4)
inactive: alvocidib 0.124 | Tubastatin A 0.047 | [1] -0.029 | defactinib 0.046 | [2] 0.039 | encorafenib 0.016 | [3] -0.128 | alisertib 0.006 | [4] -0.008 | gefitinib -0.001

CELF2 isoform 3 (UniProt O95319)
inactive: alvocidib 0.067 | Tubastatin A -0.025 | [1] 0.019 | defactinib 0.018 | [2] -0.02 | encorafenib 0.108 | [3] -0.031 | alisertib 0.037 | [4] -0.079 | gefitinib -0.061
